Reference: PubChem BioAssay AID1159580 (chemical genetic matrix, 2015)
“And” between values parts separate entries of the source, which are not always exact repeats. Identical values can stand only once. The campaign covered roughly 5,500 compounds. About 2,000 (36%) were called active. Inconclusive results (about 18%) are left out. Rule as the data show it: active = normalized growth mostly below about 0.91 (no sharp cut-off); inconclusive = no clear call, values can overlap the other calls; inactive = mostly above about 0.92. Some of the results follow.

Test: chemical genetic growth profiling, strain panel (AID 1159580);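 also: tested at 20 µM; growth read once vehicle control cultures reached saturation at 30 °C; 1 = growth at the plate median or of vehicle wells; lower values mean less growth of the strain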
Details: S. cerevisiae deletion strains, growth OD

Measured: normalized growth

c1coc(CNc2ncnc3nc[nH]c23)c1
inactive: locus YAL013W, strain DEP1, stronger effect = lower value 0.998 | locus YAL021C, strain ccr4, stronger effect = lower value 0.995 | locus YAL026C, strain drs2, stronger effect = lower value 0.997 | locus YAL030W, strain snc1, stronger effect = lower value 1 | locus YBL061C, strain skt5, stronger effect = lower value 0.997 | locus YBR009C, strain hhf1, stronger effect = lower value 0.988 | locus YBR021W, strain FUR4, stronger effect = lower value 1.02 | locus YBR023C, strain chs3, stronger effect = lower value 0.996 | locus YBR171W, strain sec66, stronger effect = lower value 0.994 | locus YBR229C, strain ROT2, stronger effect = lower value 1.01 | locus YBR231C, strain swc5, stronger effect = lower value 1 | locus YBR279W, strain paf1, stronger effect = lower value 1 | locus YCL011C, strain gbp2, stronger effect = lower value 1 | locus YCL016C, strain dcc1, stronger effect = lower value 1 | locus YCL029C, strain bik1, stronger effect = lower value 0.991 | locus YCL061C, strain MRC1, stronger effect = lower value 1.01 | locus YCL069W, strain vba3, stronger effect = lower value 0.999 | locus YCR088W, strain abp1, stronger effect = lower value 0.991 | locus YDL005C, strain med2, stronger effect = lower value 0.995 | locus YDL035C, strain GPR1, stronger effect = lower value 1.01 | locus YDL040C, strain nat1, stronger effect = lower value 0.996 | locus YDL074C, strain BRE1, stronger effect = lower value 0.997 | locus YDL101C, strain DUN1, stronger effect = lower value 0.995 | locus YDL134C, strain PPH21, stronger effect = lower value 1.01 | locus YDL185W, strain tfp1, stronger effect = lower value 0.964 | locus YDL192W, strain arf1, stronger effect = lower value 0.99 | locus YDR001C, strain nth1, stronger effect = lower value 0.993 | locus YDR069C, strain doa4, stronger effect = lower value 1 | locus YDR101C, strain arx1, stronger effect = lower value 0.996 | locus YDR137W, strain rgp1, stronger effect = lower value 0.964 | locus YDR150W, strain NUM1, stronger effect = lower value 0.992 | locus YDR159W, strain sac3, stronger effect = lower value 0.974 | locus YDR162C, strain NBP2, stronger effect = lower value 0.992 | locus YDR195W, strain ref2 0.974 | locus YDR297W, strain sur2, stronger effect = lower value 0.997 | locus YDR318W, strain mcm21, stronger effect = lower value 0.995 | locus YDR334W, strain swr1, stronger effect = lower value 1.01 | locus YDR335W, strain msn5, stronger effect = lower value 1.01 | locus YDR388W, stronger effect = lower value 1 | locus YDR392W, strain spt3, stronger effect = lower value 0.991 | locus YDR502C, strain sam2, stronger effect = lower value 1.01 | locus YEL003W, strain gim4, stronger effect = lower value 1 | locus YEL037C, strain rad23, stronger effect = lower value 0.998 | locus YEL061C, strain CIN8 (second series), stronger effect = lower value 0.997 | locus YEL061C, strain CIN8, stronger effect = lower value 0.995 | locus YER015W, strain faa2, stronger effect = lower value 1 | locus YER016W, strain bim1, stronger effect = lower value 0.99 | locus YER110C, stronger effect = lower value 0.999 | locus YER111C, strain swi4, stronger effect = lower value 0.986 | locus YER155C, strain BEM2 (second series), stronger effect = lower value 0.97 | locus YER155C, strain BEM2, stronger effect = lower value 0.999 | locus YER167W, strain BCK2, stronger effect = lower value 1 | locus YFR010W, strain ubp6, stronger effect = lower value 1 | locus YGL078C, strain dbp3, stronger effect = lower value 0.992 | locus YGL086W, strain mad1, stronger effect = lower value 1 | locus YGL167C, strain pmr1, stronger effect = lower value 1 | locus YGL173C, strain kem1, stronger effect = lower value 0.993 | locus YGL227W, strain vid30, stronger effect = lower value 0.993 | locus YGL240W, strain doc1, stronger effect = lower value 0.996 | locus YGL248W, strain PDE1, stronger effect = lower value 1.02 | locus YGL253W, strain hxk2, stronger effect = lower value 0.995 | locus YGR078C, strain PAC10, stronger effect = lower value 0.994 | locus YGR135W, strain pre9, stronger effect = lower value 0.997 | locus YGR229C, strain SMI1, stronger effect = lower value 1 | locus YGR252W, strain gcn5, stronger effect = lower value 1.19 | locus YHR013C, strain ard1, stronger effect = lower value 0.983 | locus YHR027C, strain rpn1, stronger effect = lower value 1 | locus YHR030C, strain SLT2, stronger effect = lower value 0.998 and 0.973 | locus YHR079C, strain IRE1 (second series), stronger effect = lower value 0.996 | locus YHR079C, strain IRE1, stronger effect = lower value 0.964 | locus YHR094C, strain hxt1, stronger effect = lower value 0.957 | locus YHR129C, strain ARP1, stronger effect = lower value 0.999 | locus YHR142W, strain chs7, stronger effect = lower value 0.992 | locus YHR200W, strain rpn10, stronger effect = lower value 0.986 | locus YIL066C, strain RNR3, stronger effect = lower value 1.01 | locus YIL073C, strain SPO22, stronger effect = lower value 0.978 | locus YIL125W, strain kgd1, stronger effect = lower value 0.988 | locus YIR030C, strain dcg1, stronger effect = lower value 0.998 | locus YJL092W, strain hpr5, stronger effect = lower value 0.995 | locus YJL095W, strain BCK1 (second series), stronger effect = lower value 0.994 | locus YJL095W, strain BCK1, stronger effect = lower value 0.985 and 0.986 | locus YJL115W, strain asf1, stronger effect = lower value 1 | locus YJL129C, strain trk1, stronger effect = lower value 1.02 | locus YJL134W, strain LCB3, stronger effect = lower value 0.997 | locus YJL154C, strain vps35, stronger effect = lower value 0.997 | locus YJL164C, strain tpk1, stronger effect = lower value 0.997 | locus YJL166W, strain qcr8, stronger effect = lower value 1 | locus YJL168C, strain set2, stronger effect = lower value 0.996 | locus YJL187C, strain SWE1 (second series), stronger effect = lower value 0.992 | locus YJR043C, strain POL32, stronger effect = lower value 0.985 | locus YJR066W, strain TOR1, stronger effect = lower value 0.912
